# HCV inhibitor – inhibitors of hepatitis C virus infection; Huh7.5.1 HCVcc-Cre infection, luciferase reporter, 44 h; Potency, µM (highest dose often 41.8 µM), inactives show top-dose activity change, negative = inhibition, hits mostly inhibitors; 340,000 compounds, 3.4% hits; AID 651820; active = well fitted inhibition curve with a large enough effect; inconclusive = small, poorly fitted or top-dose-only effect, or another doubt; inactive = no such curve, though single readings can be large or run the other way; note: potency is the fitted concentration of half-maximal effect
#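 Reporter virus HCVcc-Cre (~0.5 moi) infects cells exposed to compound; seeding density 1,000 cells/well with 4 h settling beforehand. Luminescence, 15 sec read, taken 44 h post-infection following a 15 min RT substrate incubation.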
# VACV mCherry inh – vaccinia inhibition (mCherry reporter) | Vaccinia virus mCherry reporter infection, fluorescence | Potency, µM (doses to about 36.5 µM), for inactives: top-dose activity change, negative = inhibition, usual class: inhibitors | 310,000 compounds, 0.63% hits | AID 720579; calls by dose curve; tested in A549 cells; note: potency is the fitted concentration of half-maximal effect; nearly all actives have a fitted effect of over 35% in size
# Vaccinia Venus – inhibitors of vaccinia virus (Venus reporter); Potency, µM (highest dose often 36.5 µM), for inactives: at the top dose activity change, negative = inhibition, usual class: inhibitors; Vaccinia virus Venus reporter expression, fluorescence; 330,000 compounds, 0.46% hits; calls by dose curve; tested in A549 cells; note: potency is the fitted concentration of half-maximal effect; nearly all actives have a fitted effect of over 30% in size
# FMDV antiviral – antivirals against foot and mouth disease virus. FMDV antiviral cell-based qHTS. 410,000 compounds, 1.2% hits. Potency, µM (titrated, usually from 57.9 µM), without a hit: at the highest dose activity change, negative = inhibition, hits mostly inhibitors; calls by dose curve; tested in HEK293T cells; note: read-out not given here; potency is the fitted concentration of half-maximal effect; nearly all actives have a fitted effect of over 45% in size
# HCMV antiviral – inhibitors of human cytomegalovirus; activity change, negative = inhibition, % at 57.5 µM; AID 1259415; 410,000 compounds, 4.5% hits; HFF cells, HCMV-luciferase reporter, 72 h; hits give low values; in the data active = activity change below about -60%; inconclusive = no clear call, values can overlap the other calls; inactive = above about -39%
#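 Luciferase read-out from HCMV-luciferase-infected HFFs (MOI 1 PFU/cell) 72 h post infection at 37C; compounds added after 16 h cell attachment; activity normalized between buffer-only basal and Salinomycin (10uM) inhibitor controls.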
# Numbers without * were called inactive; i = inactive; ? = inconclusive; · = not tested or not shown; ! = not active in a repeat; [ ] = another dose, or the depositor's remark. In the library only some 7.3% were active in any assay of this set; here they are far more common. % is set by controls: 0 for no effect and ±100 for the full control effect.
SMILES,HCV inhibitor,VACV mCherry inh,Vaccinia Venus,FMDV antiviral,HCMV antiviral
CNC1CCC(c2ccc(Cl)c(Cl)c2)c2ccccc21 (configuration not stated),·,·,·,-15%,·
COc1ccc(CCNC(=O)c2ccc3c(c2)SC2=NS(=O)(=O)CCN23)cc1,-25%,-16%,-11%,-17%,67
COc1ccc(CN2C(=O)N(c3ccccc3)C(=O)C2c2ccccc2)cc1COc1ccc(NC(C)=O)cc1 (configuration not stated),·,-24%,-16%,·,·
CCCCCCCCCCOC(=O)Cn1c(COc2ccc(Cl)cc2)[n+](C)c2ccccc21,?,?,10µM*,?,-40
Cc1ccc(-c2csc(NC(=O)c3ccc(S(=O)(=O)N4CCc5ccccc54)cc3)n2)cc1,4.5µM*,-13%,-20%,?,?
CCC1CCC2(CC1)NC(=O)N(CC(=O)Nc1cccc(S(=O)(=O)N(C)c3ccccc3)c1)C2=O (configuration not stated),8.9µM*,·,·,-25%,-13
COc1cccc(C(C)(O)c2nc(-c3ccc(S(C)(=O)=O)cc3)cs2)c1 (configuration not stated),·,9%,-10%,?,-86*
Cc1cc(C)c(Cn2cnc(-c3ccc([N+](=O)[O-])cc3)c2)c(C)c1,11µM*,i,0%,·,?
O=C(CSc1ncc2c(n1)-c1ccccc1N(Cc1ccccc1)S2(=O)=O)Nc1ccccc1,·,2%,4%,8%,3
COC(=O)[C@@H]1[C@@H](CO)[C@@H]2Cn3c(cccc3=O)[C@H]1N2C(=O)Nc1cc(F)ccc1F,·,·,·,·,4
Oc1ccc2ccccc2c1C=NNc1ccccn1,3.2µM*,?,?,10%,-98*
COc1c(/C=N/Nc2ccc([N+](=O)[O-])cc2[N+](=O)[O-])c(C)nn1-c1ccccc1,2%,i,-8%,-4%,-16
Cc1cc(N2CCOCC2)nc2ccc(NC(=O)CCC(=O)N3CCN(c4ccccc4)CC3)cc12,?,?,-5%,0%,59
O=C(CC1Sc2ccccc2NC1=O)NNc1ccc(Cl)cc1Cl (configuration not stated),-3%,4.5µM*,?,-9%,-9
COc1ccc(/C=C(/C#N)C(=O)Nc2cccc(C)c2C)cc1C(=O)O,9%,·,-11%,-8%,-36
COc1ccc(-c2sc3cc(OC)c(OC)cc3c2C#CCO)cc1,1µM*,-20%,?,-20%,3
CCOc1ccc(NC(=O)CNC(=O)c2nn(-c3ccc(OC)cc3)c(=O)c3ccccc23)cc1,-5%,-5%,-13%,-19%,-65*
Cc1ccc(C(=O)C2CCN(CC(=O)N3CCN(c4ccc(F)cc4)CC3)CC2)cc1,-28%,-19%,-22%,-22%,-70*
CC(=O)Nc1ccc(NS(=O)(=O)c2ccc3[nH]c4c(c3c2)CCCCC4)cc1,·,?,7.9µM*,24%,5
Cc1cccc(-n2c(SCC(=O)Nc3ncc(Cl)cc3Cl)nc3ccccc32)c1,11µM*,3.2µM*,-24%,0%,-99*
CCOc1ccc(NC(=O)c2ccc3c(=O)n4c(nc3c2)CCCCC4)cc1,11µM*,-5%,?,?,-63*!
CN(CCOc1ccc(-c2ccn(S(=O)(=O)c3ccc(Cl)cc3)n2)cc1)c1ccccn1,1.1µM*,·,·,?,-33
Cc1ccc(-c2noc(CCC(=O)NCCCN3CCN(c4cccc(Cl)c4)CC3)n2)cc1,11µM*,·,?,?,-26
CC(C)Sc1cc(Cl)nc(NC(=O)Nc2ccccc2)n1,21%,·,·,70%,-14
CNc1ncnc(Sc2nc(N)nc3nc[nH]c23)c1[N+](=O)[O-],?,5µM*,?,?,-77*
SMILES,HCV inhibitor,VACV mCherry inh,Vaccinia Venus,FMDV antiviral,HCMV antiviral
Cc1ccccc1NC(=S)NCCc1ccc(S(N)(=O)=O)cc1,2%,-12%,-9%,-13%,-35
OC(c1cccc(Cl)c1)c1nc(-c2ccoc2)cs1 (configuration not stated),·,9%,18%,-19%,39
Cc1cc(Br)cn2c(Cc3ccsc3)c(-c3ccc(Cl)cc3)nc12,·,-16%,-19%,-26%,·
COc1cc(C2CC(=O)N(Cc3cccc(F)c3)c3ccccc3S2)cc(OC)c1OC (configuration not stated),·,-30%,-26%,25µM*,-95*
COCCN1CCN(C(=O)c2cnn(-c3nccc(-c4ccco4)n3)c2C2CC2)CC1,·,2%,4%,5%,·
C=CCc1ccc(OCCCCNC2CCCC2)c(OC)c1,10µM*,i,-20%,-9%,?
Cc1ccc(-c2[nH]ncc2CNCc2ccccc2)cc1,·,-26%,-22%,·,·
COc1ccc(CNC(=O)c2cc3c(=O)[nH]c4ccccc4c3n2C)cc1,-9%,·,·,-16%,?

# Screens deposited in PubChem BioAssay by National Center for Advancing Translational Sciences (NCATS).
